Assay results as given in PubChem BioAssay (NCI).
This is part of a sample that, as a whole, favours compounds with a hit. Of some 83,000 tested, about 20% had one in any assay.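 Growth was measured after 48 h exposure to one concentration of compound in 96-well plates. Values under 10 count as active.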 A number with no mark means an inactive call. Active and inactive are the calls of the source.

Each compound was assayed on U251 CNS (assay: NCI-60 one-dose screen, 48 h (100 = growth as untreated, 0 = no growth, -100 = all killed)). Details: 10 µM unless noted.
Protocol: Growth inhibition of the U251 human tumor cell line is measured as a screen for anti-cancer activity. Cells are grown in 96 well plates and exposed to the test compound for 48 hours. Compounds are tested at a single concentration, which is 10^-5 M for most compounds. The reported endpoint is percent growth (GI% or GIPRCNT), where numbers from 0 - 100% represent growth inhibition, and numbers from -100% - 0 represent cell death. For example, a value of 40 represents 60% growth inhibition. A value of 0 means no net growth occurred over the course of the experiment. A value of -40 indicates 40% of cells at the beginning of the experiment died by the end of the experiment. A value of -100 means all cells are dead at the end of the experiment.
NCI-60 Human Tumor Cell Lines Screen was performed using the standard one-dose NCI protocol, which is described in more detail at https://dtp.cancer.gov/discovery_development/nci-60/default.htm.
Compounds with GIPRCNT values below 10 were considered active. Activity score was based on GIPRCNT using the following formula: […]
Score is 0 for GIPRCNT values of 100 or above, 50 for GIPRCNT values of 0, and 100 for GIPRCNT values of -100.
Work on `CC(c1ccccc1)N1C(=O)CSC1=S` (stereo not given) yielded a growth of 17.3%.
`Oc1ccc2ccccc2c1CN1CCOCC1` gave a growth of 110%.
With `O=C(O)c1ccc([N+](=O)[O-])cc1S(=O)(=O)O` the growth was 94.9%.
`C=COC(=O)C(C)(C)C` was tested, and the growth was 99.4%.
Work on `CCNCC(C)(C)O` yielded a growth of 104%.
`C=CCOc1ccc(Cl)cc1Cl` gave a growth of 106%.
Compound `CN(C)c1ncnc2c1cnn2C` has a growth of 101%.
In the case of `CCOC(=O)c1c(C)[nH]c(C)c1C=O`, the growth is reported as 88.2%.
Compound `CC(=O)Nc1ccc(O)c(C)c1` has a growth of 92.5%.
`CCCNS(=O)(=O)c1ccc(Cl)cc1` showed a growth of 99.3%.
In the case of `C=C(C)[C@@H]1CC[C@]2(CO)CC[C@]3(C)[C@H](CC[C@@H]4[C@@]5(C)CC[C@H](O)C(C)(C)[C@@H]5CC[C@]43C)[C@@H]12`, the growth is reported as 24.9%.
Work on `Cc1ccc(C)c(CN(C)C)c1O` yielded a growth of 99.6%.
`COc1cccc(C(=O)O)c1OC` showed a growth of 98.2%.
`COc1ccc2c(ccc[n+]2C)c1` was tested, and the growth was 96.7%.
`CCC(=O)Oc1c(C)cc(O)c2ccccc12` gave a growth of 87.7%.
In the case of `N#CCCN1C(=O)CCC1C(=O)O` (stereo not given), the growth is reported as 101%.
For `CN1CCCN(C(c2ccccc2)c2ccc(Cl)cc2)CC1` (stereo not given), the growth was 97.2%.
`CCCOCc1cn[nH]n1` was tested, and the growth was 96.1%.
In the case of `Cc1cc(Cl)cc(Cc2cc(Cl)cc(C)c2O)c1O`, the growth is reported as 8.37% (active).
In the case of `Clc1ccc(-c2noc(/C=C\c3ccccc3)n2)cc1`, the growth is reported as 91.2%.
`CCCCCCCCCc1ccc(OC(C)=O)cc1` showed a growth of 97.9%.
`ClCC(Cl)C1CCC(Cl)C(Cl)C1` (stereo not given) gave a growth of 99.6%.
For `Cc1ccc(N)c(S(=O)(=O)O)c1`, the growth was 104%.
`OC(CCN1CCCCC1)(c1ccccc1)c1ccccc1` was tested, and the growth was 100%.
In the case of `CC1(C)OC2C(CO)OC(n3ccc(=O)[nH]c3=O)C2O1` (stereo not given), the growth is reported as 87.6%.
Compound `BrCc1cccc(C[P+](c2ccccc2)(c2ccccc2)c2ccccc2)c1` has a growth of 19.4%.
`CCOC(=O)/C(O)=C(\C=N\C(=S)Nc1ccc(Cl)c(Cl)c1)C(=O)OCC` gave a growth of 98.2%.
Work on `Cc1ccc(OC(=O)c2ccccc2)cc1` yielded a growth of 94.8%.
`Cc1c(-c2ccc(C3CCCCC3)cc2)nc2ccc(F)cc2c1C(=O)O` gave a growth of 44.2%.
With `Cn1c2ccccc2c2nnc(NCCCCO)nc21` the growth was 103%.
Compound `COC1OC(C(COC(C)=O)OC(C)=O)C(OC(C)=O)C(OC(C)=O)C1OC(C)=O` (stereo not given) has a growth of 101%.
Compound `N#CC1(O)CCCCC1` has a growth of 94.7%.
`CCOC(C=O)OCC` was tested, and the growth was 97.4%.
For `S=C=Nc1ccc2ccccc2c1`, the growth was 97.8%.
In the case of `C/C(O)=C(/C=N\C(=S)Nc1ccc(S(=O)(=O)Nc2nccs2)cc1)C(=O)Nc1ccccc1C`, the growth is reported as 84%.
`Nc1nc2nnc(-c3ccccc3)c(-c3ccccc3)n2n1` gave a growth of 111%.
Compound `FC(F)(F)c1cc(NC2=NCCN=C(Nc3cc(C(F)(F)F)cc(C(F)(F)F)c3)SS2)cc(C(F)(F)F)c1` has a growth of 23.3%.
With `C=CC(C)C(C)(C)O` (stereo not given) the growth was 103%.
Compound `CCOc1ccc2c(c1)c(C)cc(C)[n+]2CC` has a growth of 45.7%.
Work on `O=C(c1cccc(C(=O)c2ccc3c4c(cccc24)C(=O)N(c2ccccc2)C3=O)c1)c1ccc2c3c(cccc13)C(=O)N(c1ccccc1)C2=O` yielded a growth of 89.3%.
